Measurements from PubChem BioAssay AID2561 (National Center for Advancing Translational Sciences (NCATS), 2010).
“And” between values parts separate entries of the source, which are not always exact repeats. Equal values may be shown once. Records with an inconclusive call do not appear. The source made the active and inactive calls. Calls come from the whole dose curve; as a rule, active = well fitted inhibition curve with a large enough effect; inconclusive = small, poorly fitted or top-dose-only effect, or effect the other way; inactive = flat fitted curve, though single readings scatter.

biological target: Pyruvate kinase (Leishmania mexicana) (UniProt Q27686); assay: Confirmation Assay for Inhibitors of Leishmania Mexicana Pyruvate Kinase (LmPK): for Probe SAR; conditions: purified LmPK, ATP generation, Kinase-Glo luminescence; series mostly up to 57.5 µM; activity change, negative = inhibition: at the top concentration;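 for activity change, negative = inhibition: plate controls were uninhibited enzyme for no effect and no enzyme wells for full effect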
How it was run: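 Purified LmPK (0.1 nM) converted ADP (0.1 mM, ~10-fold below Km) plus PEP (0.5 mM, at Km) to ATP over 1 h at room temperature in pH 7.2 imidazole buffer. Generated ATP was read by luciferase luminescence.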
Potency is the fitted concentration of half-maximal effect.

Chain of Pyruvate kinase (Leishmania mexicana) (Q27686 whole entry, looked up): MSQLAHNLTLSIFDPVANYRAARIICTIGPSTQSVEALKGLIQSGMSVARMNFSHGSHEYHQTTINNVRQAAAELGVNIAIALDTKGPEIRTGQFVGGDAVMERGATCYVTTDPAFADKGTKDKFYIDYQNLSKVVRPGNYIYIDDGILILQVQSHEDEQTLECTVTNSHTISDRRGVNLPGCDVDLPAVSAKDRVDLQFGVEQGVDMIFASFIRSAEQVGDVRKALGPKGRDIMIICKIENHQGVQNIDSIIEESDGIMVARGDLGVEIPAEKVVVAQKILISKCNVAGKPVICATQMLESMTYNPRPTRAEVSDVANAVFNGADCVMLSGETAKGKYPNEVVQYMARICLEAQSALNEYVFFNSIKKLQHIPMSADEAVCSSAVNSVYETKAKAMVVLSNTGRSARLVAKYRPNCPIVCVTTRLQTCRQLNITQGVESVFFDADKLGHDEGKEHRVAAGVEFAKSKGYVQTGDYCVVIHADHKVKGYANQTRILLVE

Activity change, negative = inhibition, inactive:
Cc1ccn2c(NCc3ccco3)c(-c3ccccc3)nc2c1 -21.3%, COc1ccc(O)cc1 10.5%, Cc1cc(N2C(=O)c3ccccc3C2=O)n[nH]1 10.3%, Cc1ccc(NS(=O)(=O)c2ccc3c(c2)CCN(C(=O)C(F)(F)F)C3)cc1C 9.77%, Nc1cc(S(=O)(=O)N2CCN(S(=O)(=O)c3ccc4c(c3)OCCO4)CC2)ccn1 3.64%, COc1ccc(NS(=O)(=O)c2ccccc2C(=O)O)cc1 8.54%, Cc1ccc(NS(=O)(=O)c2ccc(N3CCCC3=O)cc2)cc1C 4.2%, Cc1ccc(Nc2c(-c3ccsc3)nc3c(C)cccn23)cc1 -12%, COC(=O)c1ccc2c(c1)S(=O)(=O)NC2=O -0.49%, COc1cccc(N2C(=O)c3ccccc3C2=O)n1 -0.188%, Cc1ccc(NS(=O)(=O)c2ccc3c(c2)CCCC(=O)N3)cc1C 13.9%, Cc1ccc(NS(=O)(=O)c2cccc(F)c2)cc1C -2.19%, COC(=O)c1ccccc1S(=O)(=O)Nc1ccc(OC)cc1 4.6%, CCNc1cccc(S(=O)(=O)N2CCN(S(=O)(=O)c3ccc4c(c3)OCCO4)CC2)c1 3.57%, CC(=O)Nc1ccc(S(=O)(=O)Nc2ccc(C)c(C)c2)cc1 -4.95%, COc1ccccc1N1C(=O)c2ccccc2C1=O 27.3%, Cc1ccc(Nc2c(-c3ccc(C)s3)nc3cccc(C)n23)cc1 -1.87%, Cc1ccc(NS(=O)(=O)c2ccc3[nH]c(=O)[nH]c3c2)cc1C 0.937%, Cc1ccccc1N(C)C1=N[S+](=O)([O-])c2ccccc21 2.85%, Cc1ccc(C)c(SC2=N[S+](=O)([O-])c3cc(C(=O)Nc4ccc5ncccc5c4)ccc32)c1 -10.8%

Potency, active:
Cc1ccc(C)c(OC2=NS(=O)(=O)c3ccccc32)c1 2.59 µM, O=S1(=O)N=C(Oc2ccc(C(F)(F)F)cc2)c2ccccc21 3.66 µM, O=S1(=O)N=C(Sc2ccc3c(c2)OCCO3)c2ccccc21 3.66 µM, COc1ccccc1OC1=NS(=O)(=O)c2ccccc21 4.31 µM, N#Cc1ccccc1OC1=NS(=O)(=O)c2ccccc21 5.8 µM, O=C1c2ccccc2C(=O)N1c1cc(=O)c2ccccc2[nH]1 3.26 µM, O=S1(=O)N=C(Oc2ccc(-c3ccccc3)cc2)c2ccccc21 4.11 µM, O=S1(=O)N=C(Oc2cccc(Br)c2)c2ccccc21 3.66 µM, O=C(O)c1ccccc1SC1=NS(=O)(=O)c2ccccc21 4.61 µM and 8.91 µM

Potency, inactive:
O=C1NS(=O)(=O)c2ccccc21
